Measured values taken from PubChem BioAssay AID1645879 (National Center for Advancing Translational Sciences (NCATS), 2021).
Results filed as inconclusive are left out. The source made the active and inactive calls. The call rests on the fitted dose curve; in most records, active means well fitted inhibition curve with a large enough effect; inconclusive means small, poorly fitted or top-dose-only effect; inactive means no such curve, though single readings can be large or run the other way.

Test: Counterscreen qHTS assay for inhibitors of N-terminal methyltransferase 1 (NTMT1): SPKRIA Counterscreen Assay
Details: biochemical qHTS; series mostly up to 99.2 µM
From the text: Assay Submitter (PI): Rong Huang Ph.D,
Purdue University, West Lafayette, IN 47907
The N-terminal methytransferase 1 is the first methyltransferase that methylates protein alpha-N-amines and plays an important role in regulating cell mitosis, chromatin interactions and DNA repair. It is observed to be over-expressed in various cancer patient tissues like malignant melanoma and colorectal cancer tissues. Knockdown of NTMT1 in cancer cells causes cell mitotic defects and enhances sensitivity to DNA damaging chemotherapeutics. […] These critical cellular processes in which NTMT1 is implicated, coupled with emerging links to cellular dysfunction, strengthen the inference that NTMT1 is a compelling novel anticancer target. Progress have been made in understanding the molecular properties of NTMT1 and the biological consequences of protein alpha-N-terminal methylation, but there are no specific small molecule probes available for NTMT1 to fully characterize its MTase activity. To address this unmet need, a panel of assay is created and established to enable quantitative high-throughput screening (qHTS) for novel, potent, and selective small molecule NTMT1 inhibitors. Two orthogonal qHTS that use different reagents (ThioGlo vs. MTaseGlo) are developed for primary robotic screening against the NCATS chemical library of more than 400,000 small molecules. Identified inhibitors are reacquired, validated, and further characterized.
MTaseGlo Assay is a luminescence screen that measure the activity of methyltransferases based on the reaction product S-adenosyl homocysteine (SAH). The substrate SAM is converted to SAH upon enzyme activation. MTase-Glo reagent and detection solution convert SAH to ATP and measure the light from the luciferase reaction. Nicotinamide N-methyltransferase (NNMT) is a cystolic enzyme that catalyzes the transfer of a methyl group from the co-factor SAM onto the substrate, nicotinamide (NA) to form 1-methyl-nicotinamide (MNA) and SAH. NNMT MTaseGlo assay is used as a counterscreen to evaluate selectivity of identified inhibitors.
SPKRIA and Ac-RCC-10 control is provided by the Huang laboratory.
PROTOCOL TABLE; SEQUENCE No. (e.g., 1, 2, 3, etc.); […] (e.g., Cells, Incubation, Reagent, etc.); VALUE; DESCRIPTION
1; Reagent; 3 uL; dispense assay buffer.
2; Compound; 23 nL; pin compounds and control into the assay plate.
3; Time; 15 min; room temperature incubation.
4; Reagent; 1 uL; dispensed [4x] substrate or buffer.
5; Time; 30 min; incubate at room temperature.
6; Reagent; 1 uL; dispense MTase-Glo Reagent (R).
7; Time; 30 min; incubate at room temperature.
8; Reagent; 5 uL; dispense [1x] MTase-Glo Detection Solution to allow for ADP to be converted to ATP.
9; Centrifugation; 1,000 RPMs; assay plates were centrifuged.
10; Incubation; 30 min; room temperature.
11; Detection; Luminescence; ViewLux plate reader (clear filter, 10 second exposure).
NOTES (numbers refer to Sequence numbers above; values are from representative experiments)
1; Dispense the assay buffer into Greiner 1536-well black / solid bottom assay plate (Greiner Bio One, Monroe, NC).
2; Pin control inhibitor Ac-RCC1-10 at a final concentration range of 234 nM to 143 uM using a Wako Pin Tool (Wako Automation USA) equipped with a 1536-slotted pin array (Wako Automation, Richmond, VA). Pin compound library into the assay plates (columns 5 - 48) at a final concentration range of 97 nM to 250 uM.
3; Incubate the assay plates at room temperature.
4; Dispense 1 uL of substrate SPKRIA solution (final concentration 1 uM) or 1 uL buffer was added to the wells bringing the final assay volume to 4uL. The assay plate was covered with metal lids.
5; Incubate the assay plate at room temperature.
6; Dispense 1 uL of 5x MTase-Glo Reagent in the assay plate.
7; Incubate at room temperature to allow for SAH to be converted to ADP
8; Dispense 5 uL of 5x MTase-Glo Detection Solution in the assay plate to allow for ADP to be converted to ATP.
9; Assay plates were centrifuged for 15 seconds.
[…]

| Structure (SMILES) | outcome |
| --- | --- |
| CN(C)CCc1c[nH]c2cccc(O)c12 | inactive |
| CC[C@]1(O)CC[C@H]2[C@@H]3CCC4=CCCC[C@@H]4[C@H]3CC[C@@]21C | inactive |
| C[C@]12CC[C@H]3[C@@H](CCC4=CC(=O)CC[C@@H]43)[C@@H]1CC[C@@H]2O | inactive |
| C=CC[C@]1(O)CC[C@H]2[C@@H]3CCC4=CC(=O)CCC4=C3C=C[C@@]21C | inactive |
| C[C@]12CCC(=O)C=C1CC[C@@H]1[C@@H]2CC[C@@]2(C)[C@H]1CC[C@]2(C)O | inactive |
| CCc1cc(OC)c(C[C@H](C)N)cc1OC | inactive |
| C[C@@H]1CC2=CC(=O)CC[C@@H]2[C@H]2CC[C@@]3(C)[C@@H](CC[C@]3(C)O)[C@@H]21 | inactive |
| C[C@H](N)C(=O)c1ccccc1 | inactive |
